# Reference: PubChem BioAssay (NCATS)
# Values without a mark were called inactive. No rule for the calls is given here.
# System: HIV-1 nucleocapsid protein NCp7 (binding to TG oligonucleotide)
# Test: HIV Nucleocapsid (AID 346);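 also: potency is for inhibitors that block NC binding and lower polarization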
# Conditions: HIV-1 NC / fluorescein-TGTGTGTG probe, fluorescence polarization
# Outline: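 Fluorescence polarization readout: labelled TG4xF oligo (10 nM) with 100 nM nucleocapsid protein, high-salt (250mM NaCl) Hepes pH 7.5 buffer containing zinc and fresh reducing agents. Compounds added by pin tool; incubation 1 hr, room temperature.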
# Potency is read from the fitted curve at half-maximal effect.
row,Structure (SMILES),Potency [µM]
1,c1cn(-c2ncnc3ccc(-c4ccoc4)cc23)cn1,> 20
2,O=c1c(-c2cccs2)nc2cnc(N3CCOCC3)nc2n1CCc1ccccc1,> 20
3,N#Cc1cccc(-c2nccc(NCc3cccnc3)n2)c1,> 20
4,O=C(c1ccco1)N1CCC2(CCCN(c3ccccn3)C2)CC1,> 20
5,O=c1cnc2cnc(OCc3ccccc3)nc2n1Cc1ccc(F)cc1,> 20
6,COc1ncc2nc(-c3cn(C)c4ccccc34)c(=O)n(CCc3ccccc3)c2n1,> 20
7,N#CCCn1c(=O)c(-c2cccs2)nc2cnc(Nc3ccccc3)nc21,> 20
8,N#Cc1ccc(CN2CCCC3(CCN(S(=O)(=O)c4ccccc4)CC3)C2)cc1,> 20
9,COc1ncc2nc(CCc3ccccc3)c(=O)n(CCc3ccccc3)c2n1,> 20
10,COCCNc1nc(-c2cccc(OC)c2)nc2ccccc12,> 20
11,CN1CCN(c2ncc3nc(-c4cccs4)c(=O)n(CCc4ccccc4)c3n2)CC1,> 20
12,COCCNc1ncnc2ccc(-c3ccccc3OC)cc12,> 20
13,COc1cccc(Cn2c(=O)c(C)nc3cnc(N(C)C)nc32)c1,> 4
14,COc1ccccc1CNc1cc(-c2cccnc2)ncn1,> 20
15,O=c1c(-c2ccc(Cl)cc2)nc2cnc(Oc3ccccc3)nc2n1C1CC1,> 20
16,Clc1ccccc1-c1cncnc1NCc1cccs1,> 20
17,CN(C)Cc1ccccc1-c1nccc(N(C)Cc2ccco2)n1,> 20
18,CN(C)C(=O)c1ccc(-c2nc(Nc3ccccc3)c3ccccc3n2)cc1,> 20
19,COc1ccccc1CNc1ncncc1-c1ccc(C(=O)N(C)C)cc1,> 20
20,COc1ccc(CNc2ncncc2-c2cccc(NS(C)(=O)=O)c2)c(OC)c1,> 20

row,Structure (SMILES),Potency [µM]
1,CN1CCN(c2ncc3nc(-c4ccccc4)c(=O)n(CCc4ccccc4)c3n2)CC1,> 20
2,COc1ccc2[nH]cc(CCNc3ncnc4ccc(-c5ccc6c(c5)OCO6)cc34)c2c1,> 20
3,O=c1cnc2cnc(Oc3ccccc3)nc2n1C1CC1,> 20
4,CC(C)NC(=O)N1CC[C@@]2(CCCN(C(=O)Oc3ccccc3)C2)C1,> 20
5,COc1ccccc1CNc1ccnc(-c2ccccc2C(F)(F)F)n1,> 20
6,CN(C)c1ncc2nc(-c3cccc(C#N)c3)c(=O)n(CCC#N)c2n1,> 20
7,Cc1cccc(CNc2nc(-c3ccccc3CN(C)C)nc3ccccc23)c1,> 20
8,CN(C)c1ccc(-c2ccc3ncnc(N(C)Cc4ccco4)c3c2)cc1,> 20
9,O=C(c1csnn1)N1CCC2(CCCN(c3ncccn3)C2)CC1,> 20
10,CS(=O)(=O)N1CCC[C@@]2(CCN(C(c3ccccc3)c3ccccc3)C2)C1,> 20
11,CN1CCN(c2ncnc3ccc(-c4cccc(C#N)c4)cc23)CC1,> 20
12,CC(=O)N1CCC2(CC1)CN(c1ccccn1)C2,> 20
13,O=c1c(-c2ccccc2)nc2cnc(N3CCOCC3)nc2n1Cc1ccc(F)cc1,> 20
14,COc1ccccc1-c1ccc2ncnc(NCc3cccnc3)c2c1,> 20
15,O=C(c1ccncc1)N1CCC2(CCCN(c3cccc(-c4ccccc4)c3)C2)CC1,> 20
16,COc1ccc2[nH]cc(CCNc3nc(-c4ccccc4CN(C)C)nc4ccccc34)c2c1,> 20
17,COc1ccc2[nH]cc(CCNc3ccnc(-c4ccccc4Cl)n3)c2c1,> 20
18,COc1ccc(C(=O)N2CCC3(CCCN(C(=O)NC(C)C)C3)CC2)cc1,> 20
19,COc1cccc(Nc2ncc3nc(C)c(=O)n(C)c3n2)c1,> 20
20,O=C(c1ccncc1)N1CCC2(CCCN(Cc3nccs3)C2)CC1,> 20
